PubChem BioAssay

Experiment: probe aLefty2 binding to arrayed compounds – biochemical, biotinylated probe, 635/667 nm fluorescence, primary screen (AID 1094);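 further: score merges spot fluorescence near 667 nm with spot signal-to-noise ratio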
Details: small-molecule microarray, higher = more signal
C[C@]1(C(=O)NCCN2CCOCC2)c2ccccc2C(=O)N(Cc2ccc(OC(F)(F)F)cc2)[C@H]1c1ccc(CO)cc1 gave a composite z-score of -0.0823.
Compound [N-]=[N+]=Nc1ccccc1[C@@H]1OC(c2ccc(OCCCO)cc2)=N[C@]1(CCS(=O)(=O)c1ccccc1)C(=O)NCCN1CCOCC1 has a composite z-score of 0.383.
Work on CC(C)CN1C(=O)[C@@]2(Cc3ccccc31)c1ccccc1C(=O)N(Cc1ccccc1C(F)(F)F)[C@H]2c1ccc(CO)cc1 yielded a composite z-score of 0.0169.
C=CC[C@]1(C(=O)N(C)C)N=C(c2ccc(OCCCO)cc2)O[C@H]1c1ccccc1N=[N+]=[N-] gave a composite z-score of 0.285.
With COc1cc2c(cc1OC)CN(C(=O)[C@H]1[C@@H]3C(=O)O[C@@H](c4ccccc4)[C@@H](c4ccccc4)N3[C@@H](c3ccc(OCCO)cc3)[C@]13C(=O)Nc1ccc(C#CC4(O)CCCCCC4)cc13)CC2 the composite z-score was 1.02.
COCCCNC(=O)[C@@H]1c2ccccc2C(=O)N(Cc2ccccc2C(F)(F)F)[C@H]1c1ccc(CO)cc1 gave a composite z-score of -0.0855.
For C=CC[C@]12N=C(c3ccc(OCCCO)cc3)O[C@H]1c1ccccc1N(C)C2=O, the composite z-score was 0.28.
Work on CCCC[C@@H]1C[C@H]1[C@@H](NC(=O)c1cccnc1)c1ccc(-c2ccccc2)cc1 yielded a composite z-score of 0.009.
C[C@@H]1ON(c2ccc(C(=O)OC(C)(C)C)cc2)[C@H](c2ccc(Br)cc2)[C@H]1C(=O)N1C(=O)OC[C@H]1Cc1ccccc1 gave a composite z-score of 0.149.
In the case of CC(C)CCC[C@@H](C)[C@H]1CC[C@@]2(C)C3=C(CC[C@]12C)[C@@]1(C)CC[C@H](OC(=O)c2ccc(Br)cc2)C(C)(C)C1CC3 (stereo partly specified), the composite z-score is reported as -0.0542.
COc1cc2c(cc1O)C(C)N(Cc1cc3c(cc1Br)OCO3)CC2 (stereo unspecified) gave a composite z-score of 0.
Compound COc1c(C)cc(-c2cc3c(c(Cc4ccccc4)n2)[Si](C(C)C)(C(C)C)OC3)cc1C has a composite z-score of -0.157.
In the case of CN(C)CCCN1C(=O)[C@@]2(c3ccc([N+](=O)[O-])cc3)CC(=O)N(CC34CC5CC(CC(C5)C3)C4)[C@@H]2c2ccc(CO)cc21, the composite z-score is reported as -0.116.
CO[C@H]1O[C@H](CO)[C@@H](OC(=O)Nc2ccc(C(F)(F)F)cc2)[C@H](OC(=O)Nc2ccc3c(c2)OCO3)[C@H]1OC(=O)Nc1ccc2c(c1)OCO2 showed a composite z-score of 0.0631.
With NC(=O)NCC#Cc1ccc2c(c1)[C@]1(C(=O)N2)[C@H](C(=O)Nc2nc3ccccc3s2)[C@H]2C(=O)O[C@H](c3ccccc3)[C@H](c3ccccc3)N2[C@@H]1c1ccc(O)cc1 the composite z-score was 0.14.
In the case of COCCOC(=O)N1C(=O)[C@@]2(c3cc(C#CC4(O)CCCCCC4)ccc31)[C@H](C(=O)N1CCCCCCC1)[C@H]1C(=O)O[C@H](c3ccccc3)[C@H](c3ccccc3)N1[C@@H]2c1ccc(OCCO)cc1, the composite z-score is reported as 1.77.
In the case of COC(=O)[C@@]1(Cc2ccccc2)[C@H]2c3cc(C(=O)N4CCCC4)[nH]c3C[C@H]2CN1C(=O)c1ccccc1, the composite z-score is reported as 0.134.
In the case of CCOC(=O)[C@H]1C/C=C/C[C@H](C(=O)OCC)C(=O)O[C@H]2[C@@H](OC)O[C@H](CO)[C@@H](OC(=O)CCc3ccccc3)[C@@H]2OC1=O, the composite z-score is reported as -0.132.
Cc1ccc(F)cc1S(=O)(=O)N[C@@H]1CCN(Cc2ccc(OC(C)C)cc2)C1 showed a composite z-score of -0.218.
COCCOC(=O)N1C(=O)[C@@]2(c3cc(C#CC4=CCCCC4)ccc31)[C@H](C(=O)N1CCN(c3ncccn3)CC1)[C@H]1C(=O)O[C@H](c3ccccc3)[C@H](c3ccccc3)N1[C@@H]2c1ccc(O)cc1 showed a composite z-score of 0.0848.
With COC(=O)C1(Cc2ccccc2)C=C2C(=C(C(C)C)C(=O)C2C)CN1 (stereo unspecified) the composite z-score was 0.469.
O=C1O[C@H](c2ccccc2)[C@H](c2ccccc2)N2[C@H]1[C@@H](C(=O)O)[C@]1(C(=O)Nc3ccccc31)[C@H]2c1ccc(O)cc1 gave a composite z-score of -0.166.
COc1ccc(NC(=O)O[C@H]2[C@H](OC(=O)Nc3ccc4c(c3)OCO4)[C@@H](OC(=O)Nc3ccc4c(c3)OCO4)[C@@H](OC)O[C@@H]2CO)cc1 gave a composite z-score of -0.0396.
Work on COc1c(C)cc(-c2cc3c(c(-c4ccccc4)n2)[Si](C(C)C)(C(C)C)OC3)cc1C yielded a composite z-score of 0.0008.
Compound C[C@@H](OCc1ccccc1)C1NC(=O)[C@@]23C(=O)N[C@@H](Cc4ccccc4)C2[C@H](C)[C@@]2(C)O[C@H]2C3/C=C/C/C=C\CNC(=O)CNC1=O (stereo partly specified) has a composite z-score of -0.145.
In the case of COc1ccc([Si](C)(C)[C@@H]2[C@@H](CC(=O)N3CCC[C@H]3CO)O[C@]3(C(=O)N(Cc4ccc(N5C(=O)c6cccc7cccc5c67)cc4)c4ccccc43)[C@H]2C)cc1, the composite z-score is reported as -0.238.
